# Tests used:
# Assay in all cases: PBM binding z-score (relative to random genomic background probes); higher = stronger binding; sequences stand for … in GC…GCGATTGACAGCGTAGAATGAAGG
# [1] = tested on: PPARg:RXRa DBDmut IVT, anti-RXR (DBD mutation: RXRa K156A/R161A, NR concentration 270 nM, RXRa partner concentration 90 nM)
# Procedure, shortened: (§1)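 Binding z-scores take random background probes as their reference. They come from custom Agilent 4×180K protein-binding microarrays incubated 1 h with ligand-free nuclear receptor dimers, with antibodies against each partner (one per run) detecting binding. Scanned fluorescence was regression-normalized.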
# [2] = tested on: PPARg:RXRa IVT, anti-PPARg (NR concentration 270 nM, RXRa partner concentration 90 nM)
# Procedure, shortened: as §1
# [3] = tested on: PPARg DBDmut:RXRa IVT, anti-PPARg (DBD mutation: PPARg1 K132A/R137A, NR concentration 270 nM, RXRa partner concentration 90 nM)
# Procedure, shortened: as §1
# [4] = tested on: PPARg DBDmut IVT, anti-PPARg (DBD mutation: PPARg1 K132A/R137A, NR concentration 270 nM)
# Procedure, shortened: as §1
# [5] = tested on: PPARg homodimer (NR concentration 180 nM)
# Procedure, shortened: as §1
# [6] = tested on: PXR:RXRa (NR concentration 270 nM, RXRa partner concentration 90 nM)
# Procedure, shortened: as §1
# [7] = tested on: PXR homodimer (NR concentration 270 nM)
# Procedure, shortened: as §1
# [8] = tested on: RARa:RXR (NR concentration 270 nM, RXRa partner concentration 90 nM)
# Procedure, shortened: as §1
# [9] = tested on: RARa homodimer (NR concentration 270 nM)
# Procedure, shortened: as §1
# [10] = tested on: RARb:RXRa (NR concentration 270 nM, RXRa partner concentration 90 nM)
# Procedure, shortened: as §1
Sequence,PBM binding z-score [1],PBM binding z-score [2],PBM binding z-score [3],PBM binding z-score [4],PBM binding z-score [5],PBM binding z-score [6],PBM binding z-score [7],PBM binding z-score [8],PBM binding z-score [9],PBM binding z-score [10]
TCTATTAGTTGAAGGGCACCCGACGAGTCCGTTT,2.29,0.553,0.299,1.3,1.25,0.824,1,0.844,1.45,1.36
CGAACTAGGTCAAAGACAGTGAATCTCCGCACGC,8.07,8.21,4.15,2.23,1.24,1.06,0.0351,1.82,0.463,3.74
TCTAGCAGGCCAGAGGGTGACTCAAGAGGTACGG,0.764,0.183,-1.35,-1.1,-0.406,-0.274,-0.839,-0.247,-1.15,0.306
CGTTACGGGTCACTCCAGGTTATAGCATCGGAGT,2.91,3.75,0.311,-0.48,1.14,5.09,0.162,3.59,0.11,3.66
AGAATGAGGTTATTAAGATCAGGGAATTGCGGTC,3.22,2.5,1.04,0.418,1.11,1.48,0.762,1.56,0.273,1.46
GCAGACAGGTGATACGCAGGTAACTCAGGGTGGC,-0.192,-0.471,-0.737,-0.846,-0.0293,-0.424,-0.57,0.0928,-0.408,-0.253
CCTACTGGCCCATCAGGTCATTGATATCAACGTT,-0.199,1.1,-0.917,0.381,1.47,1.61,0.678,1.83,0.604,1.71
GCTAGTTGGTCAGTAAAAGGTCACCCACCGGTCG,0.689,2.81,0.204,-0.0831,5.31,4.84,1.27,5.99,3.9,4.28
CCTACTGGGCCACGAAAGGTCATTAATTCAGTGA,5.58,5.87,1.7,0.266,3.46,5.12,1.71,5.32,1.1,3.79
CCTAGTTGGTCAGGAGGTCACCCACCGGATATGA,0.575,3.28,-0.921,-0.185,3.43,4.07,1.23,4.11,1.53,3.61
CTACCAAGGTGAGCAAGGTCGTTGATTACTATTC,1.33,1.62,-0.318,-0.00619,0.031,1.79,0.655,1.44,-0.327,1.64
CTCGAAAGGTCGGTTGAGGTGTGTATACGGATAA,-0.0512,0.529,0.177,-0.218,0.679,1.43,0.289,1.53,-0.365,2.68
CTCGAGAGGTCGGTTGAGGTGAGTATACGGATAA,0.581,0.606,-0.792,-0.363,0.728,3.5,0.389,2.64,-0.682,2.05
GCTTGTAGATCAAGGTTAACAAAGACTAAGCTAA,1.56,1.61,-0.0951,0.163,0.0842,0.565,0.265,1.07,-0.205,1.04
GAGACAGGGTCAAGGCCAGAGTACGCGTATTGAT,1.79,2.9,0.251,-0.239,2,3.78,-0.543,4.4,0.471,4.2
ATCTCTAGGTATAGATAGTTCAGTGAATGCAAAT,-0.0574,0.416,1.48,1.36,0.546,0.877,0.855,0.453,0.807,0.415
AGTCAAAGTTCAGGACGGGGTAACGTAAAGCACG,0.312,2.3,1.25,1.24,1.87,3.66,1.28,3.45,1.36,4.13
TCATATAGGTAAACAAGTGAAAGTCCGTAAGTTA,3.94,2.87,1.04,0.969,0.811,0.871,0.525,0.876,1.3,0.893
CAAACTAGGTGAAGGTCAAAGTCGGTTTGTGCCA,8.04,8.04,2.16,0.309,2.76,3.95,0.968,4.27,0.0969,3.87
CCTACTGGGCCAGAAAGGTCATTGATGCCGATAA,2.56,3.3,-0.848,-1.13,2.14,4.76,2.21,5.01,1.75,3.73
ACTACAGGGTCATCGTAGGCCAGAGTACGCACAG,1.66,3.47,2.18,1.55,1.49,4.76,0.458,4.67,0.217,4.45
ATATGTAGGTTAGCTGGGGTCATTCGGACTAGGC,6.85,6.3,3.21,1.98,4.23,6.74,5.39,6.34,1.19,3.05
ACAGACAGGTGATAAAGGTAACTCAGGCTATCAT,-0.135,0.46,-0.885,-0.537,0.207,-0.0528,0.0239,0.267,-0.124,0.423
CGTCCAAGGTCAGCAGGACAGTGAAAGCGACGTG,2.27,2.58,0.502,-0.859,1.75,2.27,0.176,2.92,0.175,5.17

# Source: the supplement of paper PMC6555819
